Experimental findings from the supplement of paper PMC6555819 are described below.

This experiment deals with PPARg:RXRa 90nM:30nM, anti-RXR (NR concentration 90 nM, RXRa partner concentration 30 nM). As to the kind of experiment: PBM binding z-score (relative to random genomic background probes); higher = stronger binding; sequences stand for … in GC…GCGATTGACAGCGTAGAATGAAGG
An outline of the steps:
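Custom Agilent 4×180K protein-binding microarrays carried double-stranded probes, each with a 34-nt variable region. These regions held direct-repeat seeds, single-nucleotide variants, half-site ablations and random human genomic background sequences. Ligand-free nuclear receptor dimers were incubated on the arrays for 1 h, antibodies against each partner (one per run) detected binding, and scanned fluorescence was regression-normalized. Binding z-scores take the random background probes as reference.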
As for AGAACGAGGGCAATGAGTTGATAACACGGGTGGC, the PBM binding z-score stood at 0.611.
The same measure for ACTAGCAGGCCAAGGGTCAATCAAGATTAGTCCG: 8.3; for AATACAGGGTCATCGTAGGCCAGTGTACGCACAG: 4.66; for TGTCAAAGTTCAAAGGCAACGTAAGTATCCACAC: 7.03.
Then TGGCCTAGGTCATTGGGCCAGTATAGTACGCATC, with 2.2; and ATCGAAAGGTCGGCGAGGTGAGTATACACCGTTT, with 1.11.
Then CCTAGTTGGTCAAGAGGTCACACACCGGATATGA, with 4.81; and TCTGCTAGGTCAGCTGGTCAGCTAACGAGCTGCC, with 1.23.
As to CCGACTGGAGCAGAAAGGTTACCATACCATCCGG, the PBM binding z-score worked out at 2.24.
Turning to CAAACTAGGTCACCTGAAGGTCAAAGTCCGCATG, the PBM binding z-score was 7.17.
The same measure for GCCACTGGGGCATCAGCAGGTTACCATAACTTAA: 0.914; for CAGCCTAGGTCAGGGCCAATATAGGAGGAACGTT: 0.449; for CTGAGTAGGTTATGGGGCATTCAGGCAACGGTGA: 5.01.
CGACCAAGGTCAAAGGTCAGTGAAGAGATGACGG came in with a PBM binding z-score of 10.4.
The sequence ACTCGTAGGACAAAGGTCAGAGCTACGCCAGTGA gave a PBM binding z-score of 8.26.
The same measure for GGTACGAGGGCAAGTTGATAGCAGAGTTTGATGG: 0.235; for CTCGAAAGGTCGTTCTCAGGTGAGTATACCAAAC: 2.29; for AGTACAGGGTCATCGTAGGCCAGAGTACGCACAG: 4.41.
Then TCTTGTGGATCAGCAGGTTAAGAAAGCTGGCCAA, with 1.83; and TTACCAAGGTGAGCAGAGGTCGTTGATCCAACTC, with 2.68.
The same measure for GCGACAGGGGCATCAGCAGGTTACCATAACTTAA: -0.547.
Turning to TCATATAGTTAAAAGGTGAAAGTCGGTGTGGTAA, the PBM binding z-score amounted to 5.39.
On to TCGAGTAGGTTAGGGGCATTCAAAATGGCGTCGA, for which the PBM binding z-score was determined as 1.69.
Then TCTCGGTGGACACGAAAGGTCAGAGCTCGACATC, with 2.78; and TGAATGAGGTTATAAGATCAGCGAACGTTGCAAA, with 1.34.
With GCTTGTAGATTAAGGTTAAGAAAGACTAAGCTAA, the PBM binding z-score stood at 0.49.
Then CGAAGTAGGTCAAGGACAGTGAATCTCCGCACGC, with 6.44; and ACTAGAAGGCCAAGTTTGGGTCACTCAAACAAAG, with 0.134; and CCTACTGGGCCACGGAAGGTCATTGATTCAGTGA, with 2.35.
The same measure for TCTAGTAGATCAATAGAGGTTAAGAAAGTGCGCT: 2.4; for AATACAGGGTCATCGTCGGCCAGAGTACGCACAG: 4.97; for TGAATGAGGTTATAAGATCAGGGATCGTTGCAAA: 1.28.
As for ATAGAAAGGTCGAGGTGAGTATAGAGAAAGGGAA, the PBM binding z-score was found to be 2.2.
The same measure for ATCTCTAGGTAAAAGTTCAGTCAATCCCGAGGAT: 9.66; for CCTTAAGGGTCAAGGTTATAGCACGGGTGGTACG: 4.78.
The same measure for CTCGAAAGGTCGTGCTCAGGTGAGTATACCAAAC: 2.23; for ACAGACAGTTGAGTGAAGGTAACTCAGCTGGACG: -0.284.
The same measure for GCTGCTAGGTTAGGTTGGTCAGCTAACGGGTACG: -0.625; for CGTCCAAGGTCAAGGGTCAGTGAAGAGATGACGG: 7.94.
